20 compounds from PubChem BioAssay (NCI) can be followed below.

The structures appear in SMILES notation. The panel holds about 79,000 compounds, 15% with a hit somewhere; the sample as a whole holds those more often. Unmarked numbers belong to inactive results. The source made the active and inactive calls. Rule as the data show it: active = growth inhibition above about 70%; inactive = the rest.

The nature of assay [1]: NCI Yeast Anticancer Drug Screen. Data for the rad50 strain (AID 155).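 Also: 0% = growth of vehicle-only cultures of the same strain.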 The conditions noted are these: S. cerevisiae rad50 strain growth inhibition; at 50.0 µM; stronger effect = higher value. In a few lines: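 Inhibition values express reduced yeast growth in compound-treated cultures relative to vehicle-treated controls.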
The nature of assay [2]: NCI Yeast Anticancer Drug Screen. Data for the mec2-1 strain (AID 157). The conditions noted are these: S. cerevisiae mec2-1 strain, at 50.0 µM, stronger effect = higher value. In a few lines: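 Cells of the genetically defined mec2-1 yeast strain are incubated with test compound. Inhibition of growth is calculated against vehicle-treated controls.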
Assay [3] in a line: NCI Yeast Anticancer Drug Screen. Data for the sgs1 mgt1 strain (AID 161).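 Also: 0% = growth of cultures given vehicle only.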 The conditions noted are these: S. cerevisiae sgs1 mgt1 strain, at 50.0 µM, stronger effect = higher value. The procedure, abridged:
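Inhibition of yeast growth, normalised to vehicle-treated controls, is reported for a strain bearing genetic alterations in DNA damage repair.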

A short description of assay [4]: NCI Yeast Anticancer Drug Screen. Data for the cln2 rad14 strain (AID 165).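 Also: 0% = growth equal to vehicle treated cultures.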 The conditions noted are these: S. cerevisiae cln2 rad14 strain, at 50.0 µM, stronger effect = higher value. The procedure, abridged:
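The screen exposed genetically defined yeast (cln2 rad14) to test compounds and scored growth inhibition relative to vehicle-treated controls.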

A short description of assay [5]: NCI Yeast Anticancer Drug Screen. Data for the bub3 strain (AID 167). The conditions noted are these: S. cerevisiae bub3 mutant strain, at 50.0 µM, stronger effect = higher value. The procedure, abridged:
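Steps: expose the mutant yeast strain to compound; grow alongside vehicle-treated cultures; measure growth; express inhibition against the vehicle cultures.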

The nature of assay [6]: NCI Yeast Anticancer Drug Screen. Data for the mlh1 rad18 strain (AID 175). The conditions noted are these: S. cerevisiae mlh1 rad18 strain growth inhibition; at 50.0 µM; stronger effect = higher value. In a few lines:
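Compound-treated yeast growth, normalised to vehicle controls. Strain bears defined DNA repair mutations.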

`CCCCN(CCCC)CC(O)c1cc(Cl)c(Cl)cc1C` (stereo not given): the growth inhibition is 10.5% in assay [1]; -13.2% in assay [2]; 35.1% in assay [3]; -1.3% in assay [4]; 27.4% in assay [5]; 25.3% in assay [6].
With `COc1ccc2c(c1OC(C)=O)-c1cc(OC(C)=O)cc3c1C(C2)NCC3` (stereo not given), the growth inhibition in assay [1] is 11.7%; in assay [2], -4%; in assay [3] it was -5.7%; in assay [4], 6.65%; in assay [5] it was 1.9%; in assay [6], 4.4%.
Regarding `N[C@@H](Cc1ccc2oc3cc(=O)c4ccccc4c-3nc2c1)C(=O)O`, the growth inhibition is 26% in assay [1]; 32.9% in assay [2]; 10% in assay [3]; 39.2% in assay [4]; 28.8% in assay [5]; 35% in assay [6].
For the compound `NC(Cc1c[nH]c2cc([N+](=O)[O-])ccc12)C(=O)O` (stereo not given), the growth inhibition in assay [1] was 13.8%; in assay [2] it was 2.15%; in assay [3] it was -33.9%; in assay [4], -7.45%; in assay [5], -43%; in assay [6], -0.25%.
In the case of `O=[N+]([O-])c1ccc(N2CC2)c([N+](=O)[O-])c1`, the growth inhibition in assay [1] is 1.85%; in assay [2], -1.95%; in assay [3], 10.5%; in assay [4] it was 20%; in assay [5] it was -0.95%; in assay [6], 5.45%.
Turning to `N.N.N.N.O=C([O-])C(Cl)Cl.O=C([O-])C(Cl)Cl.[Co+3].[O-][Cl+3]([O-])([O-])[O-]`, the growth inhibition in assay [1] is -10.1%; in assay [2] it was -13.2%; in assay [3], -23.1%; in assay [4] it was -15.2%; in assay [5] it was -6.1%; in assay [6], -13.6%.
In the case of `CC(C)N1C(=O)NC(=O)C2(CCCC2)C1=O`, the growth inhibition in assay [1] is -2.15%; in assay [2] it was 3.05%; in assay [3] it was -1.5%; in assay [4], -28.4%; in assay [5] it was -12.6%; in assay [6], -2.5%.
With `C#C[C@]1(O)CC[C@H]2[C@@H]3CCC4=C/C(=N/OC(=O)c5cccc6c(=O)c7ccccc7[nH]c56)CC[C@@H]4[C@H]3CC[C@@]21C`, the growth inhibition is 1.6% in assay [1]; -4.5% in assay [2]; 11.3% in assay [3]; 9.7% in assay [4]; -24.9% in assay [5]; -3.55% in assay [6].
Turning to `CCC1(C(C)=O)CN2CCc3cc(OC)c(OC)cc3C2N2CCc3ccc(OC)c(OC)c3C21` (stereo not given), the growth inhibition is 96.9% (active) in assay [1]; 97.8% (active) in assay [2]; 97.7% (active) in assay [3]; 96.7% (active) in assay [4]; 98.5% (active) in assay [5]; 98% (active) in assay [6].
For the compound `O=C(CC(=O)C(F)(F)F)c1cccs1.O=C(CC(=O)C(F)(F)F)c1cccs1.O=C(CC(=O)C(F)(F)F)c1cccs1.[Tb]`, the growth inhibition in assay [1] was -5%; in assay [2], 20.6%; in assay [3] it was 24.6%; in assay [4], -27.5%; in assay [5], -1.5%; in assay [6], 28.2%.
Consider `S=P(Oc1cc(Cl)c(Cl)cc1Cl)(N1CCOCC1)N1CCOCC1`, for which the growth inhibition in assay [1] was 37.1%; in assay [2], 8.85%; in assay [3], 42%; in assay [4] it was 35%; in assay [5], 12.3%; in assay [6], 19.9%.
As to `CC(C)OP(=S)(Oc1ccc(Cl)cc1Cl)OC(C)C`, the growth inhibition in assay [1] was 20.9%; in assay [2] it was -11.7%; in assay [3], 31.9%; in assay [4], 8.8%; in assay [5] it was 21.2%; in assay [6], 8%.
Turning to `CC(=O)CCNC1(c2ccccc2)CCCCC1`, the growth inhibition in assay [1] was 3.6%; in assay [2], 2.95%; in assay [3] it was -2.65%; in assay [4] it was -0.65%; in assay [5] it was -2.5%; in assay [6], -2.9%.
On to `O=C1C(F)=C(F)C(=O)C(F)=C1F`, for which the growth inhibition in assay [1] was 16.2%; in assay [2] it was -4.75%; in assay [3], 8.35%; in assay [4], -2.85%; in assay [5] it was 21.5%; in assay [6] it was -1.7%.
Consider `O=c1ccc2cc3ccoc3c(O)c2o1`, for which the growth inhibition in assay [1] was 28.6%; in assay [2], 0%; in assay [3], 25.7%; in assay [4] it was 30.6%; in assay [5] it was 10.8%; in assay [6] it was 18.2%.
On to `NC(c1ccccc1)C(Cl)c1ccccc1` (stereo not given), for which the growth inhibition was -6.9% in assay [1]; -54.3% in assay [2]; 3.15% in assay [3]; -20.8% in assay [4]; 14.9% in assay [5]; -7.55% in assay [6].
`O=[N+]([O-])c1ccc(O)c(C=NCCN=Cc2cc([N+](=O)[O-])ccc2O)c1.[Zn+2]`: the growth inhibition in assay [1] is 15.4%; in assay [2], 7%; in assay [3] it was -6.05%; in assay [4], -15.8%; in assay [5] it was 1.1%; in assay [6], 23.4%.
For the compound `CCCN(CCC)CCc1ccc(OC2=CCN(C)CC2)cc1`, the growth inhibition in assay [1] is -22.6%; in assay [2] it was -22.1%; in assay [3] it was 8.85%; in assay [4], 16.6%; in assay [5], -15.8%; in assay [6], -55%.
With `CCCCC(CC)COP(=S)(S)OCC(CC)CCCC.[Sn]` (stereo not given), the growth inhibition is -7.7% in assay [1]; -10.4% in assay [2]; -6.5% in assay [3]; -46.9% in assay [4]; 13.8% in assay [5]; -7.7% in assay [6].
For `CC(C)NC(=O)N1C2C3CCC(C)(OC3(C)C)C21` (stereo not given), the growth inhibition in assay [1] is -16.5%; in assay [2], -21.4%; in assay [3], 3.7%; in assay [4], -9.35%; in assay [5], -14.9%; in assay [6], -12.2%.
